Screening results from PubChem.
Sampled rows, rich in hits. Any-hit rate of the full collection: about 12%.
PLK1 PBD inh – blocks phosphopeptide binding to human PLK1 polo-box domain; Plk1 PBD binding of FITC phosphopeptide, fluorescence polarization; 360,000 tested, 2.8% active; P53350; Potency, µM, usual class: inhibitors; also: series mostly up to about 57 µM; nearly all actives have a fitted effect of over 65% in size
HP1b binding inh – HP1-beta chromodomain-methylated histone interaction inhibition; P83916; AlphaScreen HP1-beta / biotin-H3K9me3 peptide binding; 390,000 tested, 0.56% active; AID 540317; Potency, µM (titrated, usually from 114 µM), hits mostly inhibitors; also: nearly all actives have a fitted effect of over 70% in size
Target sequence (P83916 whole entry, looked up): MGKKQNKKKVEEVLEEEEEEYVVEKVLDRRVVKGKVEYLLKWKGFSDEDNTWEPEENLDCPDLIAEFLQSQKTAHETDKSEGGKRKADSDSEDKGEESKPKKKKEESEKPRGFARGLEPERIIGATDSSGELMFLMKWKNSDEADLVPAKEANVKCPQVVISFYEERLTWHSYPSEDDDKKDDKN
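Compound inhibition of the preformed complex between 50 nM HP1-beta and 50 nM biotinylated H3K9me3 peptide was read by AlphaScreen. Buffer was PBS pH 7.4 with 0.01% Tween-20. Incubations ran 30 min at room temperature, with 10 ug/mL donor/acceptor beads.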
BAZ2B inh – BAZ2B (human) inhibition | 360,000 tested, 4.4% active | Potency, µM (top dose mostly 114 µM), actives largely listed as inhibitors | AlphaScreen BAZ2B-H3K14Ac peptide displacement; also: nearly all actives have a fitted effect of over 60% in size
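Compounds, titrated to a top concentration of 110 uM, were incubated 30 min at room temperature with preformed BAZ2B/acetyl-K14 H3 peptide complex (50 nM each). Proximity signal was measured by AlphaScreen after 20 min with beads.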
G9a inh – blocks human histone lysine methyltransferase G9a. 350,000 tested, 8.8% active. G9a H3K9 monomethylation, AlphaScreen, 2 h. Potency, µM (titrated, usually from 102 µM), usual class: inhibitors. Q96KQ7; also: nearly all actives have a fitted effect of over 75% in size
Target sequence (Q96KQ7 913-1193 limits assumed): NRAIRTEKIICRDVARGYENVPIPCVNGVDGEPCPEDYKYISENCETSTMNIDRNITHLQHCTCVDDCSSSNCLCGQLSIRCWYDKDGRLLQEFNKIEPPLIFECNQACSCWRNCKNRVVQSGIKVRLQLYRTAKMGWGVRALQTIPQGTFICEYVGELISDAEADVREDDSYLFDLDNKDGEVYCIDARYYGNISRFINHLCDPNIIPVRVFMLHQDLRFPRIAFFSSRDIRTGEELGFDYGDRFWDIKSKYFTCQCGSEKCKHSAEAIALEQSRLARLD
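Step 1: enzyme (final 20 nM) with compound, 15 min RT. Step 2: substrate peptide 500 nM and SAM 20 uM, 2 h RT. Step 3: anti-H3K9me1 antibody and AlphaScreen beads, 10 min, then plate read.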
JMJD2A Tudor inh – inhibitors of human JMJD2A Tudor domain; AlphaScreen JMJD2A-Tudor / H3K4me3 peptide binding; Potency, µM (titrated, usually from 114 µM), most hits filed as inhibitors; 390,000 tested, 4.4% active; also: nearly all actives have a fitted effect of over 50% in size
Sfp PPTase inh – blocks B. subtilis Sfp PPTase activity | Q9F4F7 | Biochemical Sfp PPTase activity, qHTS | Potency, µM, most hits filed as inhibitors | 310,000 tested, 3.5% active | AID 1490;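 also: the enzyme is Sfp with the accession as filed and its product quenches rhodamine fluorescence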
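With Hepes-Na pH 7.6 buffer containing 10 mM MgCl2, Sfp (15 nM) modified BHQ-2-YbbR (12.5 uM) using rhodamine-CoA (5 uM). Two reads 30 minutes apart at 525/598 nm yielded each well's rate.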
A number is an active result; [ ] = dose if it differs, or a comment. Calls follow the shape of the dose curve; as a rule, active = well fitted curve in the direction sought with a large enough effect; inconclusive = small, poorly fitted or top-dose-only effect, or another doubt; inactive = no such curve, though single readings can be large; an effect the other way counts as inactive or inconclusive.

COc1cc(Cl)c(C)cc1NC(=O)c1ccc2c(SCC(=O)O)c3c(nc2c1)CCCC3 was read as PLK1 PBD inh 42.3µM, HP1b binding inh inactive, BAZ2B inh inconclusive, G9a inh inactive, JMJD2A Tudor inh inconclusive and Sfp PPTase inh inactive.
Cc1ccc(C)c(CN2C(=O)c3ccccc3S(=O)(=O)c3ccc(C(=O)N4CCN(C)CC4)cc32)c1 was read as PLK1 PBD inh inactive, HP1b binding inh inactive, BAZ2B inh 89µM, G9a inh inactive, JMJD2A Tudor inh inactive and Sfp PPTase inh inactive.
`COc1ccc(-c2nc(NC3=NCCCCC3)sc2C)cc1` gave PLK1 PBD inh inactive, HP1b binding inh inactive, BAZ2B inh inconclusive, G9a inh inconclusive, JMJD2A Tudor inh inactive and Sfp PPTase inh inactive.
`COCCCNCC(=O)Nc1ccc(OC(F)(F)F)cc1` gave PLK1 PBD inh inactive, HP1b binding inh inactive, BAZ2B inh inconclusive, G9a inh 8.9µM, JMJD2A Tudor inh 2.8µM and Sfp PPTase inh inactive.
For CC(C)N(C(=O)[C@H]1C[C@H](CC(=O)NCC23CC4CC(CC(C4)C2)C3)C(=O)N2CCc3c([nH]c4ccc(Cl)cc34)[C@]12C)C(C)C the results were PLK1 PBD inh inactive, HP1b binding inh inactive and JMJD2A Tudor inh inactive.
CC(C)(C)C(=O)N1CCn2c1nc1ccccc12 was read as PLK1 PBD inh inactive, HP1b binding inh inactive, BAZ2B inh 56.2µM, G9a inh inactive, JMJD2A Tudor inh inactive and Sfp PPTase inh inactive.
`CCCCc1ccc(-c2nc(NC(=O)C3C4CCC(O4)C3C(=O)O)sc2C)cc1` (stereo unspecified) gave BAZ2B inh inconclusive, G9a inh 50µM and Sfp PPTase inh inactive.
Screening CCCCNc1sc(S(=O)(=O)CCC)nc1S(=O)(=O)c1ccc(C)cc1 returned HP1b binding inh inactive, BAZ2B inh inactive, G9a inh inactive and JMJD2A Tudor inh inactive.
Screening Cc1c(C)n(CCc2ccccc2)c2ncnc(NCCCN(C)C)c12 returned PLK1 PBD inh inactive, HP1b binding inh inconclusive, BAZ2B inh 44.7µM, G9a inh inactive[2.33 µM], JMJD2A Tudor inh inconclusive and Sfp PPTase inh inactive.
For O=C1C(=O)N(C2CCN(C(=O)c3ccc(Cl)cc3)CC2)CCN1Cc1ccc(F)cc1 the results were HP1b binding inh inactive, BAZ2B inh inactive, G9a inh inactive and JMJD2A Tudor inh inactive.
For c1ccc(C2[C@H]3CN(CC4CCCCC4)[C@H](c4ccccc4)C34CC2(c2cccnc2)C4)cc1 (stereo partly specified) the results were PLK1 PBD inh inactive, HP1b binding inh inactive, BAZ2B inh inconclusive, G9a inh inactive, JMJD2A Tudor inh inactive and Sfp PPTase inh inactive.
`COc1ccc(C(=O)NC2CCN(C(=O)NCc3ccccc3)CC2)cc1` gave PLK1 PBD inh inactive, HP1b binding inh inactive, BAZ2B inh inactive, G9a inh inactive, JMJD2A Tudor inh inactive and Sfp PPTase inh inactive.
For Cc1cc2occ(CC(=O)N(C)CC(=O)Nc3ccccc3C(F)(F)F)c2cc1C the results were PLK1 PBD inh inactive, HP1b binding inh inactive, BAZ2B inh inactive, G9a inh inactive[2.33 µM] and JMJD2A Tudor inh inactive.
Screening C=CCN(CC=C)C(=O)COC(=O)c1ccc(Sc2ncn[nH]2)c([N+](=O)[O-])c1 returned PLK1 PBD inh inactive, HP1b binding inh inactive, BAZ2B inh inconclusive, G9a inh 28µM, JMJD2A Tudor inh inactive and Sfp PPTase inh inactive.
Cc1ccc2oc(Nc3nc(C)c(C)c(C)n3)nc2c1 was read as PLK1 PBD inh inactive, HP1b binding inh inactive, BAZ2B inh inactive, G9a inh inactive, JMJD2A Tudor inh inactive and Sfp PPTase inh inactive.
COc1ccc(-n2c(Cc3cccn3C)nnc2SCC(=O)Nc2ccc(F)cc2)cc1 was read as PLK1 PBD inh inactive, HP1b binding inh inactive, BAZ2B inh inconclusive, G9a inh 35µM, JMJD2A Tudor inh inactive and Sfp PPTase inh inactive.
Screening Cc1nn(-c2ccccc2)c(C)c1/C=N/n1c(-c2ccncc2)n[nH]c1=S returned PLK1 PBD inh inactive, HP1b binding inh inactive, BAZ2B inh inconclusive, G9a inh 2.24µM, JMJD2A Tudor inh inconclusive and Sfp PPTase inh inactive.
For Cc1ccc(/C=N/Nc2nc3ccccc3s2)o1 the results were PLK1 PBD inh inactive, HP1b binding inh inactive, BAZ2B inh inconclusive, G9a inh inconclusive, JMJD2A Tudor inh inconclusive and Sfp PPTase inh inconclusive.
Screening N#Cc1nc(COc2ccccc2)oc1N1CCOCC1 returned PLK1 PBD inh inactive, HP1b binding inh inactive, BAZ2B inh inactive, G9a inh inactive[12.7 µM], JMJD2A Tudor inh inactive and Sfp PPTase inh inactive.
`NS(=O)(=O)c1cccc(NC(=S)NC(=O)c2cccc([N+](=O)[O-])c2)c1` gave PLK1 PBD inh inconclusive, HP1b binding inh inconclusive, BAZ2B inh inactive, JMJD2A Tudor inh inactive and Sfp PPTase inh 50µM.
Screening Cc1c(C(=O)NC2CCCC2)oc2ccccc12 returned PLK1 PBD inh inactive, HP1b binding inh inactive, BAZ2B inh inactive, G9a inh inactive and JMJD2A Tudor inh inactive.
COc1ccc(NS(=O)(=O)c2cccc(C(=O)NNC(=O)CNC(=O)c3cccc(C)c3)c2)cc1 was read as PLK1 PBD inh inactive, HP1b binding inh inactive, BAZ2B inh inactive, G9a inh inactive, JMJD2A Tudor inh inactive and Sfp PPTase inh inactive.
For COc1cc(OC)c(OC)cc1CN1CCN(Cc2ccco2)CC1 the results were PLK1 PBD inh inactive, HP1b binding inh inactive, BAZ2B inh 79µM, G9a inh 35µM, JMJD2A Tudor inh 22µM and Sfp PPTase inh inactive.
`O=C(O)c1cc(-c2ccccc2)nn1Cc1ccccc1` gave HP1b binding inh inactive, G9a inh inactive and JMJD2A Tudor inh inactive.
For Cc1ccc(N=Cc2c(O)c3ccccc3oc2=O)c(C)c1 the results were PLK1 PBD inh inactive, HP1b binding inh inactive, BAZ2B inh inactive, G9a inh inactive, JMJD2A Tudor inh inactive and Sfp PPTase inh inactive.
`COc1ccc2c(C)cc(=S)[nH]c2c1` gave PLK1 PBD inh 11µM, HP1b binding inh inactive, BAZ2B inh inactive, G9a inh 40µM, JMJD2A Tudor inh inactive[11.4 µM] and Sfp PPTase inh inconclusive.
CC(/C=C/c1ccccc1)=N\Nc1nc(-c2ccccc2)cs1 was read as PLK1 PBD inh inactive, HP1b binding inh inactive, BAZ2B inh inactive, G9a inh inactive, JMJD2A Tudor inh inconclusive and Sfp PPTase inh inactive.
COc1cccc(CN(C(=O)/C=C/c2ccco2)C2CCS(=O)(=O)C2)c1 (stereo unspecified) was read as PLK1 PBD inh inactive, HP1b binding inh inactive, BAZ2B inh inactive, G9a inh 18µM, JMJD2A Tudor inh inactive and Sfp PPTase inh 25µM.
Screening CC(C)Oc1ccc(/C=C/C(=O)NCC2COc3ccccc3O2)cc1 (stereo unspecified) returned PLK1 PBD inh inactive, HP1b binding inh inactive, BAZ2B inh inactive, G9a inh inactive, JMJD2A Tudor inh inactive and Sfp PPTase inh inactive.
Cn1cccc1Cc1nnc(SCC(=O)N2CCc3ccccc32)n1-c1ccc(F)cc1 was read as PLK1 PBD inh inconclusive, HP1b binding inh inconclusive, BAZ2B inh inactive, G9a inh inactive, JMJD2A Tudor inh inactive and Sfp PPTase inh inactive.
For O=C(CSc1nc2ccccc2c(=O)n1-c1ccc(F)cc1)Nc1ccc(N2CCOCC2)cc1 the results were PLK1 PBD inh inactive, HP1b binding inh inactive, BAZ2B inh inactive, G9a inh 45µM, JMJD2A Tudor inh inactive and Sfp PPTase inh inactive.
